This is part of a sample that, as a whole, favours compounds with a hit. Of some 83,000 tested, about 20% had one in any assay.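 Assay: single dose, 48 h. Readout: percent growth (0 = no net growth; negative = cell death). Active: <10.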 Active and inactive are the calls of the source.
Experiments:
Test in all cases: NCI-60 one-dose screen, 48 h (100 = growth as untreated, 0 = no growth, -100 = all killed)
Conditions in all cases: 10 µM unless noted
NCI-H23 lung = test system: NCI-H23 lung
NCI-H226 lung = test system: NCI-H226 lung
NCI-H322M lung = test system: NCI-H322M lung
HOP-62 NSCLC = test system: HOP-62 NSCLC
NCI-H460 lung = test system: NCI-H460 lung
NCI-H522 lung = test system: NCI-H522 lung
A549/ATCC NSCLC = test system: A549/ATCC NSCLC
786-0 renal = test system: 786-0 renal
COLO 205 colon = test system: COLO 205 colon
DU-145 prostate = test system: DU-145 prostate
K-562 leukemia = test system: K-562 leukemia
MALME-3M melanoma = test system: MALME-3M melanoma
MDA-MB-231 breast = test system: MDA-MB-231 breast
SF-268 CNS = test system: SF-268 CNS
SF-295 CNS = test system: SF-295 CNS
SF-539 CNS = test system: SF-539 CNS
UACC-257 melanoma = test system: UACC-257 melanoma
M14 melanoma = test system: M14 melanoma
HCT-15 colon = test system: HCT-15 colon
RXF 393 renal = test system: RXF 393 renal

Measured: growth

CC1=CC(=O)C(C(C)=Nc2ccccc2Cl)C(=O)O1 (stereo not drawn)
active: UACC-257 melanoma -17.3%
inactive: NCI-H23 lung 142% | NCI-H226 lung 104% | NCI-H322M lung 121% | HOP-62 NSCLC 109% | NCI-H460 lung 109% | NCI-H522 lung 121% | A549/ATCC NSCLC 116% | 786-0 renal 114% | COLO 205 colon 129% | DU-145 prostate 110% | K-562 leukemia 105% | MALME-3M melanoma 123% | MDA-MB-231 breast 105% | SF-268 CNS 101% | SF-295 CNS 121% | SF-539 CNS 101% | M14 melanoma 107% | HCT-15 colon 105%

COc1ccc2[nH]cc(/C=C3/C(=O)Nc4ccc(Cl)cc43)c2c1
inactive: NCI-H23 lung 37.8% | NCI-H226 lung 60.1% | NCI-H322M lung 57.1% | HOP-62 NSCLC 64.8% | NCI-H460 lung 46.1% | A549/ATCC NSCLC 56.6% | 786-0 renal 43.2% | COLO 205 colon 63.8% | DU-145 prostate 47.6% | K-562 leukemia 27.4% | MALME-3M melanoma 31.5% | MDA-MB-231 breast 28.2% | RXF 393 renal 21.3% | SF-295 CNS 53.1% | SF-539 CNS 67.8% | UACC-257 melanoma 68.5% | HCT-15 colon 30.4%
active: NCI-H522 lung -7.27%

O=C(/C(=N/O)S(=O)(=O)c1ccccc1)c1cccs1
inactive: NCI-H23 lung 94.2% | NCI-H226 lung 102% | NCI-H322M lung 111% | HOP-62 NSCLC 94.4% | NCI-H460 lung 102% | NCI-H522 lung 143% | A549/ATCC NSCLC 106% | 786-0 renal 99.8% | COLO 205 colon 104% | DU-145 prostate 115% | K-562 leukemia 93.1% | MALME-3M melanoma 106% | MDA-MB-231 breast 109% | SF-268 CNS 106% | SF-295 CNS 104% | SF-539 CNS 109% | UACC-257 melanoma 106% | M14 melanoma 105% | HCT-15 colon 105%

Cc1cc2c(cc1C)Nc1sc(NC(=O)CN3CCN(C)CC3)nc1C(=O)N2
inactive: NCI-H23 lung 102% | NCI-H226 lung 105% | NCI-H322M lung 105% | HOP-62 NSCLC 94.5% | NCI-H460 lung 101% | NCI-H522 lung 86.3% | A549/ATCC NSCLC 100% | 786-0 renal 98.9% | COLO 205 colon 112% | DU-145 prostate 108% | K-562 leukemia 81.7% | MALME-3M melanoma 109% | MDA-MB-231 breast 114% | SF-268 CNS 103% | SF-295 CNS 109% | SF-539 CNS 107% | UACC-257 melanoma 109% | M14 melanoma 103%

CCOC(=O)c1c(C)c(C(=O)OCC)n(C)c1C
inactive: NCI-H23 lung 121% | NCI-H226 lung 66.6% | NCI-H322M lung 85.4% | HOP-62 NSCLC 74.4% | NCI-H460 lung 117% | NCI-H522 lung 102% | A549/ATCC NSCLC 91.7% | 786-0 renal 92.5% | COLO 205 colon 141% | DU-145 prostate 99% | K-562 leukemia 103% | MALME-3M melanoma 112% | MDA-MB-231 breast 85.6% | SF-268 CNS 93.9% | SF-295 CNS 87.1% | SF-539 CNS 101% | UACC-257 melanoma 134% | M14 melanoma 112% | HCT-15 colon 102%

CSc1nnc(C2=CC(=O)c3ccccc3C2=O)n1-c1ccccc1
active: K-562 leukemia -0.209%
inactive: NCI-H23 lung 83.9% | NCI-H226 lung 85.5% | NCI-H322M lung 91.1% | HOP-62 NSCLC 100% | NCI-H460 lung 83.6% | NCI-H522 lung 64.5% | A549/ATCC NSCLC 76.3% | 786-0 renal 95.2% | COLO 205 colon 110% | DU-145 prostate 104% | MALME-3M melanoma 84.9% | MDA-MB-231 breast 93.2% | SF-268 CNS 92% | SF-295 CNS 85.8% | SF-539 CNS 98.1% | UACC-257 melanoma 86.7% | HCT-15 colon 95.3%

C/C(=C\CCc1ccsc1)CC/C=C(\C)CCCN1CCC(CO)CC1
inactive: NCI-H23 lung 61.4% | NCI-H226 lung 63.4% | NCI-H322M lung 76.2% | HOP-62 NSCLC 62.1% | NCI-H522 lung 27.7% | A549/ATCC NSCLC 36.6% | DU-145 prostate 64.5% | MDA-MB-231 breast 19.6% | SF-268 CNS 60.6%
active: NCI-H460 lung -46.3% | 786-0 renal 5.43% | COLO 205 colon -54.9% | K-562 leukemia -51.4% | MALME-3M melanoma -66.9% | SF-295 CNS 7.65% | SF-539 CNS 9.87% | UACC-257 melanoma -32.4% | M14 melanoma -47.4%

COc1ccc(/C(=C2\O[C@@H]([C@H](O)CO)[C@H]3OC(C)(C)O[C@@H]23)c2cc(OC)c(OC)c(OC)c2)cc1O
inactive: NCI-H23 lung 89.8% | NCI-H226 lung 110% | NCI-H322M lung 109% | HOP-62 NSCLC 88.4% | NCI-H460 lung 107% | NCI-H522 lung 57.5% | A549/ATCC NSCLC 89.4% | 786-0 renal 94.3% | COLO 205 colon 126% | DU-145 prostate 87.1% | K-562 leukemia 12.6% | MALME-3M melanoma 75.7% | MDA-MB-231 breast 97% | SF-268 CNS 71.1% | SF-295 CNS 92.5% | SF-539 CNS 68.2% | UACC-257 melanoma 97.9% | M14 melanoma 47.7% | HCT-15 colon 62.2%

— PubChem BioAssay (NCI)
